The values below come from PubChem BioAssay AID720540 (National Center for Advancing Translational Sciences (NCATS), 2013).

Among all 1,300 compounds or so, about 460 (35%) were called active. Another 39% or so got no clear call; they are omitted. Calls follow the shape of the dose curve; as a rule, active = well fitted inhibition curve with a large enough effect; inconclusive = small, poorly fitted or top-dose-only effect; inactive = flat fitted curve, though single readings scatter. Some of the results follow.
Potency is read from the fitted curve at half-maximal effect.

Sequence of Protein phosphatase EYA2 (Homo sapiens) (O00167 whole entry, looked up): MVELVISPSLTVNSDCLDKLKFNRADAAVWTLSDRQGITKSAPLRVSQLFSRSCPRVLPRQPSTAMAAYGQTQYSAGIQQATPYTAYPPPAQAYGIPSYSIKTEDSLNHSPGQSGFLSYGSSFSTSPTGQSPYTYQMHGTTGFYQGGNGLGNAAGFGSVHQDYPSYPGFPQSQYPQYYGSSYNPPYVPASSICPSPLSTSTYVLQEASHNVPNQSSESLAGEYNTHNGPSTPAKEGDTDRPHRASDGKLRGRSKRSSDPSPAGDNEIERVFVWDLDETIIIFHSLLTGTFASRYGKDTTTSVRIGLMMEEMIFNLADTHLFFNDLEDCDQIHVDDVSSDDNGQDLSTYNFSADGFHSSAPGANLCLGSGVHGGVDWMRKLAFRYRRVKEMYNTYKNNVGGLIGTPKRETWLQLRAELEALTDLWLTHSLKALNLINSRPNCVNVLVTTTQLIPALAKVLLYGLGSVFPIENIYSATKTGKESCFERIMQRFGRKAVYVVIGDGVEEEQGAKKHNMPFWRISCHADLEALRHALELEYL

This experiment addresses Protein phosphatase EYA2 (Homo sapiens) (UniProt O00167). Kind of experiment: qHTS for Inhibitors of the Phosphatase Activity of Eya2: Confirmatory Assay for Cherry-picked Compounds. Also: nearly all actives have a fitted effect of over 65% in size.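 As to activity change, negative = inhibition: 0% = DMSO wells and -100% = EGTA control giving full inhibition.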 The note with it: purified EYA2 phosphatase activity, qHTS confirmation; series mostly up to 46.1 µM; activity change, negative = inhibition: at the top concentration. In a few lines:
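Eya2 (0.2 uM working solution) preincubated 10 min at room temperature with compound in pH 7.5 HEPES buffer with MgCl2, BSA, DTT. OMFP added (50 uM working solution), 10 min more; fluorescence 485/525 nm, normalized to EGTA and DMSO.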
Background: qHTS replaces the single test concentration by a dilution series.
Consider `O=S(=O)(Nc1nccs1)c1ccc(NCc2cc(Br)cc(Br)c2O)cc1`, for which the Potency is 1.07 µM (active).
With `CC(C)S(=O)(=O)c1cnc(-c2ccccn2)nc1N`, the Potency is 16.9 µM (active).
Regarding `O=S(=O)(Nc1cccc2cccnc12)c1ccccc1Br`, the Potency was 16.9 µM (active).
As for `COc1ccc(Nc2nc(N)nc(CSC(=S)N3CCCCC3)n2)cc1`, the “activity change, negative = inhibition” value was -20.4% (inactive).
The same measure, in the same setting: the result for `CCSc1nc2ccccc2n1C(=O)c1ccc(S(=O)(=O)N2CCCCC2)cc1` reads -14% (inactive).
In the case of `O=C(CSc1nc(-c2ccccc2)nc2c1Cc1ccccc1O2)Nc1ccc(C(=O)O)cc1`, the Potency is 7.57 µM (active).
On to `Nc1ccc2c(c1Cl)C(=O)c1ccc(N)c(Cl)c1C2=O`, for which the Potency is 3.01 µM (active).
As for `O=C(Nc1ncc(Cc2ccccc2Cl)s1)c1ccc(-c2cccc([N+](=O)[O-])c2)o1`, the “activity change, negative = inhibition” value is -23% (inactive).
On to `CCCCC(=O)NC(c1cccc([N+](=O)[O-])c1)c1ccc2cccnc2c1O` (stereo unspecified), for which the Potency was 4.26 µM (active).
As to `CN(C)c1ccc2c(c1)C(=NO)c1ccccc1-2`, the Potency was 9.53 µM (active).
As for `O=C(SCc1c(O)c2ccccc2oc1=O)c1ccccc1`, the “activity change, negative = inhibition” value is -21.7% (inactive).
Take `Cc1cc(O)cc(O)c1/C=N/NC(=O)c1ccc2c(c1)OCCO2`: the Potency was 7.57 µM (active).
As for `COc1ccccc1Nc1nc(-c2ccc3c(c2)NC(=O)CO3)cs1`, the “activity change, negative = inhibition” value was -3.57% (inactive).
As for `COc1ccc(CCn2c(=N)c(C(=O)NCc3ccco3)cc3c(=O)n4ccccc4nc32)cc1OC`, the Potency was 15.1 µM (active).
As for `CC1=C(C(=O)N2CCOCC2)CC(CC(=O)NC(c2ccccc2)c2ccccc2)C(=O)N1Cc1ccc(C(C)(C)C)cc1` (stereo unspecified), the “activity change, negative = inhibition” value was -19% (inactive).
Still for that read-out and setting: the result for `Cc1ccc(-c2nc3ccccc3s2)cc1NC(=S)NC(=O)/C=C/c1ccco1` reads -3.42% (inactive).
On to `CCN(CC)c1ccc(/C=C2\CCC(/C=C(\C#N)C(=O)Nc3ccccc3F)=C2N2CCOCC2)cc1`, for which the Potency is 3.01 µM (active).
Same read-out and setting: the result for `COc1ccccc1C(CCNCc1ccc(N(C)C)cc1)c1ccc(OC(C)C)cc1` (stereo unspecified) reads 6.01 µM (active).
`COc1ccc2nc(NC(=S)NC(=O)c3ccco3)sc2c1`: the “activity change, negative = inhibition” value is -18% (inactive).
Regarding `Cc1csc(NC(=O)CSc2ccc(-c3ccccn3)nn2)n1`, the Potency is 4.26 µM (active).
In the case of `COc1cc(NC(=O)c2cccs2)c(OC)cc1NC(=O)Nc1ccc(F)cc1`, the “activity change, negative = inhibition” value is -26.5% (inactive).
With `CC1(C)CC(=O)C(C2C3=C(CC(C)(C)CC3=O)Oc3c(Br)cc(Br)cc32)=C(O)C1` (stereo unspecified), the Potency was 3.79 µM (active).
Consider `CCc1ccc2[nH]c3nc(SCC(=O)NCC4CCCO4)nnc3c2c1` (stereo unspecified), for which the Potency is 6.01 µM (active).
As for `Cc1cc(NC(=O)c2cccs2)cc(-c2nc3ncccc3o2)c1O`, the “activity change, negative = inhibition” value was -12.1% (inactive).
On to `Cc1c(CC(=O)NCCCC(=O)O)c(=O)oc2cc3occ(-c4ccccc4)c3cc12`, for which the Potency was 19 µM (active).
With `O=C(NCc1ccc2c3c(cccc13)C(=O)N2)c1cccs1`, the “activity change, negative = inhibition” value is -19.4% (inactive).
Still for that read-out and setting: the result for `O=S(=O)(c1ccccc1)[C@@]1(c2ccccc2)C[C@@H]2ON=C(c3cccc(-c4ccccc4)c3)[C@@H]2C1` reads -15.7% (inactive).
As to `C#Cc1cccc(NC(=O)CSc2nnc(-c3ccc(C(F)(F)F)cn3)o2)c1`, the Potency is 15.1 µM (active).
Still for that read-out and setting: the result for `c1ccc(CSc2ccc3nnc(-c4ccccn4)n3n2)cc1` reads 19 µM (active).
In the case of `COc1ccccc1OCc1ccc(C(=O)Nc2cc(OC)c(OC)c(OC)c2)o1`, the “activity change, negative = inhibition” value was -28.2% (inactive).
As to `COc1cc(NC(=O)CSc2ccc(-c3ccccn3)nn2)cc(OC)c1`, the Potency is 2.13 µM (active).
With `CC1CN(C(=O)c2cc(S(=O)(=O)N(C)c3ccc(F)cc3)ccc2Cl)CC(C)O1` (stereo unspecified), the “activity change, negative = inhibition” value is -8.46% (inactive).
The same measure, in the same setting: the result for `CN(C)c1ccc(-c2ccnc3c2CC(C)(C(=O)NCCC(F)(F)F)O3)cc1` (stereo unspecified) reads -26.7% (inactive); that for `CN1C(=O)NC(c2ccccc2)(C(F)(F)F)S/C1=C(/C#N)c1nnc(N2CCOCC2)n1-c1ccccc1` (stereo unspecified), -25.7% (inactive); that for `C[C@@H](NC(=O)c1nc[nH]c1C(=O)N[C@@H](Cc1ccccc1)C(=O)OC(C)(C)C)c1ccccc1`, -19.4% (inactive).
`O=C(CNC(=O)c1[nH]cnc1C(=O)N[C@@H](Cc1ccccc1)C(=O)OCc1ccccc1)OCc1ccccc1`: the “activity change, negative = inhibition” value was -17.2% (inactive).
For `CNC(=O)c1ccc(Nc2nnc(-c3ccc(C(N)=O)cc3)c3ccccc23)cc1`, the Potency was 4.78 µM (active).
Take `CCOC(=O)c1ccc(NC(=O)c2nc[nH]c2C(=O)N[C@@H](Cc2ccccc2)C(=O)OC(C)(C)C)cc1`: the “activity change, negative = inhibition” value was -19% (inactive).
Regarding `S=c1[nH]nc(-c2ccccn2)n1/N=C/c1ccc(Br)s1`, the Potency was 16.9 µM (active).
On to `COc1cc(OC)c(OC)cc1/C=C1\C=Cc2ccccc21`, for which the Potency was 8.49 µM (active).
On to `Cc1ccc(N=Cc2cccc(O)c2O)c(C)c1`, for which the “activity change, negative = inhibition” value was -21.4% (inactive).
Same read-out and setting: the result for `CCn1cc(C(=O)N[C@@H](C)C(=O)NCCCn2ccnc2)c(=O)c2cc3c(cc21)OCO3` reads -9.75% (inactive).
For `O=c1cc(CSc2ccc(Cl)cc2)nc(-c2ccccn2)[nH]1`, the Potency was 2.13 µM (active).
Turning to `CCN(CC)c1ccc(NC(=S)NC(=O)c2cccs2)cc1`, the Potency was 13.5 µM (active).
In the case of `CC1C(c2ccccc2)=Nn2c(=O)n(-c3ccccc3)c(=O)n21` (stereo unspecified), the “activity change, negative = inhibition” value was -2.7% (inactive).
Regarding `O=C(CSc1ccc(-c2ccccn2)nn1)Nc1cccc(F)c1`, the Potency was 3.79 µM (active).
On the same count and under the same terms, the result for `CCOC(=O)Cc1nnc(NC(=O)CSc2nnc3c4ccccc4n(C)c3n2)s1` reads 16.9 µM (active).
Turning to `Fc1ccc(-c2ccc(CNCc3ccccn3)o2)cc1`, the Potency is 19 µM (active).
Take `CC(C)OCCCNC(=O)c1ccccc1NC(=O)C1=CSCCO1`: the “activity change, negative = inhibition” value was -8.43% (inactive).
Consider `N#C/C(=C\c1ccc(OC(=O)c2ccc(Cl)s2)cc1)c1nc2ccccc2[nH]1`, for which the “activity change, negative = inhibition” value is -24.6% (inactive).
For `COc1ccccc1C(=O)Nc1c[nH]c(=O)[nH]c1=O`, the “activity change, negative = inhibition” value is -25.1% (inactive).
As to `COc1ccc2ccccc2c1C=NN1CCCCC1`, the Potency is 16.9 µM (active).
With `CC1C=CCC2C(=O)N(c3ccc(OC(=O)c4ccco4)cc3)C(=O)C12` (stereo unspecified), the Potency was 7.57 µM (active).
Consider `CCn1c(SCC(=O)N2CCN(c3ccccc3)CC2)nc2c(c1=O)SC(C)C2` (stereo unspecified), for which the “activity change, negative = inhibition” value was -26.4% (inactive).
The same measure, in the same setting: the result for `COc1ccc(CC(=O)Nc2cccc(Cl)c2C)cc1S(=O)(=O)N1CCOCC1` reads -7.62% (inactive).
Consider `CCOc1ccc(C2C3=C(Nc4nc(N)[nH]c(=O)c42)c2ccccc2C3=O)cc1` (stereo unspecified), for which the Potency was 2.69 µM (active).
On the same count and under the same terms, the result for `COc1cc(N=c2oc3c(C)ncc(CO)c3cc2C(N)=O)cc(OC)c1OC` reads 6.75 µM (active); that for `O=C1C=CC(=O)c2c(O)c(N3CCN(CCOCCO)CC3)c(Br)c(O)c21`, 13.5 µM (active).
Turning to `O=C(NNC(=O)c1cc2cc(Br)ccc2oc1=O)c1ccc(O)cc1`, the “activity change, negative = inhibition” value is -7.2% (inactive).
Same read-out and setting: the result for `O=C(COC(=O)c1cc(=O)[nH]c2ccccc12)Nc1cccc(S(=O)(=O)N2CCOCC2)c1` reads -29.9% (inactive).
Take `O=C(Nc1cccc(-c2nnc(-c3ccco3)o2)c1)c1ccccc1`: the “activity change, negative = inhibition” value was -19.3% (inactive).
